Experimental data reported in PubChem BioAssay (EPA / NIEHS).
Inconclusive results are not listed. Calls of active or inactive are those of the source. The calls were made as follows, unless noted: active = hit-call score of the fitted dose curve at least 0.9, where 1 is the maximum; inconclusive = response in the unintended direction; inactive = score below 0.9.

Legend:
[1] = ATG_TCF_b_cat_CIS: Attagene CIS-FACTORIAL HepG2 Assay for human T-Cell-Factor with beta-catenin (TCF/b-cat) (AID 2282965; active = hit-call score of the fitted dose curve at least 0.9, where 1 is the maximum; inactive = score below 0.9); details: HepG2 TCF/beta-catenin cis-reporter transcription, actives raise or lower the signal
Procedure, shortened: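 Cells of the HepG2 line carry transiently transfected reporter units whose promoters respond to endogenous factors. Twenty-four hours post-dosing, reporter mRNA induction is measured by fluorescent RT-PCR and capillary electrophoresis, with DMSO as baseline.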

[2] = ATG_TAL_CIS: Attagene CIS-FACTORIAL HepG2 Assay for human TAL Basal Promoter (AID 2282966; active = hit-call score of the fitted dose curve at least 0.9, where 1 is the maximum; inactive = score below 0.9;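 also: background control endpoint measuring basal TAL promoter reporter mRNA not a specific factor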); details: HepG2 Attagene cis-factorial TAL promoter reporter; actives raise or lower the signal
Procedure, shortened: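 HepG2 cells were transiently transfected with promoter-driven multiplexed reporter units and dosed for 24 h. Reporter mRNA was measured by RT-PCR with capillary electrophoresis fluorescence; bidirectional fits used DMSO as baseline, serving as a background control.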

[3] = ATG_VDRE_CIS: Attagene CIS-FACTORIAL HepG2 Assay for human Vitamin D Receptor Element (VDRE) (AID 2282968; active = hit-call score of the fitted dose curve at least 0.9, where 1 is the maximum; inactive = score below 0.9); details: HepG2 VDRE cis-reporter transcription, actives raise or lower the signal
Procedure, shortened: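 Transiently transfected HepG2 cells carrying cis-regulated reporter transcription units were exposed for 24 h. Reporter mRNA was measured by RT-PCR with fluorescent labelling and capillary electrophoresis, and fitted in both directions against DMSO.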

[4] = target: Estrogen receptor (Homo sapiens) (UniProt P03372); experiment: ATG_ERa_TRANS: Attagene TRANS-FACTORIAL HepG2 Assay for human Estrogen Receptor alpha (ERa) (AID 2282970); details: HepG2 Attagene TRANS ERa GAL4 reporter, mRNA
Procedure, shortened: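 HepG2 cells transiently transfected with multiplexed GAL4-UAS reporter units; ERa activity read via exogenous chimeric NR-Gal4 protein. After 24 hour compound exposure, reporter mRNA measured by RT-PCR with 6-FAM labelling and capillary electrophoresis; gain-of-signal fitted relative to DMSO.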

[5] = target: Steroid hormone receptor ERR1 (Homo sapiens) (UniProt P11474); experiment: ATG_ERRa_TRANS: Attagene TRANS-FACTORIAL HepG2 Assay for human Estrogen-Related Receptor alpha (ERRa) (AID 2282971); details: HepG2 Attagene TRANS reporter, ERRa transactivation
Procedure, shortened: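 HepG2 cells transiently transfected with multiplexed GAL4-UAS reporter units reading chimeric ERRa-Gal4 activity; 24 h compound exposure. Reporter mRNA measured by RT-PCR, 6-FAM labelling, HpaI digest and capillary electrophoresis; gain of signal fitted versus DMSO baseline.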

[6] = target: X-box-binding protein 1 (Homo sapiens) (UniProt P17861); experiment: ATG_Xbp1_CIS: Attagene CIS-FACTORIAL HepG2 Assay for human X-box Binding Protein 1 (XBP1) (AID 2282972; active = hit-call score of the fitted dose curve at least 0.9, where 1 is the maximum; inactive = score below 0.9); details: HepG2 XBP1 cis-element reporter, Attagene multiplex; actives raise or lower the signal
Procedure, shortened: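 Fluorescence-labelled cDNA fragments from reporter transcripts, separated by capillary electrophoresis, give the signal. Source: HepG2 cells transfected with promoter-driven reporter units, harvested 24 h post-dose. DMSO served as reference for bidirectional curve fitting.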

[7] = ATG_M_19_TRANS: Attagene TRANS-FACTORIAL HepG2 Assay for M19 Transcription Factor (Internal Marker) (AID 2282974); details: HepG2 Attagene TRANS-FACTORIAL M19 internal marker reporter
Procedure, shortened: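 Using RT-PCR and capillary electrophoresis, reporter mRNA from transiently transfected human HepG2 cells was quantified following 24 h exposure; activity was fitted in the positive direction against DMSO.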

[8] = target: Bile acid receptor (Homo sapiens) (UniProt Q96RI1); experiment: ATG_FXR_TRANS: Attagene TRANS-FACTORIAL HepG2 Assay for Farnesoid X Receptor (FXR) (AID 2282979); details: HepG2 Attagene TRANS FXR-GAL4 reporter transcription;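 also: hits raise reporter mRNA above DMSO so AC50 marks FXR activation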
Procedure, shortened: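 HepG2 cells transiently transfected with reporter constructs in which a chimeric FXR-GAL4 protein drives a GAL4-UAS reporter; 24 h compound exposure. Reporter mRNA measured by RT-PCR, FAM labelling, HpaI digestion and capillary electrophoresis; gain-of-signal versus DMSO.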

[9] = target: Oxysterols receptor LXR-alpha (Homo sapiens) (UniProt Q13133); experiment: ATG_LXRa_TRANS: Attagene TRANS-FACTORIAL HepG2 Assay for human Liver X Receptor alpha (LXRa) (AID 2282980); details: HepG2 Attagene TRANS reporter, LXRa transactivation
Procedure, shortened: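 HepG2 cells were transiently transfected with multiplexed reporter units driven by chimeric LXRa–GAL4 fusion proteins, then dosed for 24 h. Reporter mRNA was quantified by RT-PCR, fluorescent labelling and capillary electrophoresis; gain of signal fitted against DMSO baseline.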

[10] = ATG_M_32_TRANS: Attagene TRANS-FACTORIAL HepG2 Assay for M32 Transcription Factor (Internal Marker) (AID 2282984); details: HepG2 Attagene TRANS M32 internal marker reporter
Procedure, shortened: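 HepG2 cells transiently transfected with GAL4-UAS reporter units, dosed for 24 hours. Reporter mRNA quantified by RT-PCR, 6-FAM labelling, HpaI digestion and capillary electrophoresis; internal-marker signal fitted upward relative to DMSO.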

[11] = target: Nuclear receptor subfamily 4 group A member 2 (Homo sapiens) (UniProt P43354); experiment: ATG_NURR1_TRANS: Attagene TRANS-FACTORIAL HepG2 Assay for human Nuclear Receptor Related Protein 1 (NURR1) (AID 2282985); details: HepG2 Attagene TRANS reporter, mRNA readout
Procedure, shortened: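 HepG2 cells transiently transfected with NURR1-Gal4 chimera and GAL4-UAS reporter units; after 24 hr compound exposure, reporter mRNA quantified by RT-PCR and capillary electrophoresis; gain of signal fitted against DMSO.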

[12] = target: Transcriptional activator Myb (Homo sapiens) (UniProt P10242); experiment: ATG_Myb_CIS: Attagene CIS-FACTORIAL HepG2 Assay for human Myeloblastosis (Myb) Proto-Oncogene Transcription Factor (AID 2282986; active = hit-call score of the fitted dose curve at least 0.9, where 1 is the maximum; inactive = score below 0.9); details: HepG2 Attagene CIS-FACTORIAL Myb reporter transcription; actives raise or lower the signal
Procedure, shortened: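 In this HepG2 transient-transfection format, cis-regulated reporter mRNA is quantified 24 h post-dosing by RT-PCR with capillary electrophoresis, fitted bidirectionally to DMSO baseline.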

[13] = target: Glucocorticoid receptor (Homo sapiens) (UniProt P04150); experiment: ATG_GR_TRANS: Attagene TRANS-FACTORIAL HepG2 Assay for human Glucocorticoid Receptor (GR) (AID 2282978); details: HepG2 Attagene TRANS GR reporter, mRNA transcription;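 also: activators score as hits since higher reporter transcript over DMSO is fitted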
Procedure, shortened: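 Exogenous NR-GAL4 fusion activity was assessed through induced GAL4-UAS reporter transcripts in transfected human HepG2 cells, quantified after 24 h by RT-PCR and fluorescent capillary electrophoresis with DMSO as baseline.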

[14] = target: Oxysterols receptor LXR-beta (Homo sapiens) (UniProt P55055); experiment: ATG_LXRb_TRANS: Attagene TRANS-FACTORIAL HepG2 Assay for human Liver X Receptor beta (LXRb) (AID 2282981); details: HepG2 Attagene TRANS GAL4-LXRb reporter, mRNA
Procedure, shortened: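 HepG2 cells transiently transfected with GAL4-UAS reporter units for chimeric NR-Gal4 proteins, dosed for 24 h. Reporter transcripts measured by RT-PCR and capillary electrophoresis; gain-of-signal fitting relative to DMSO.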

[15] = target: Hepatocyte nuclear factor 4-alpha (Homo sapiens) (UniProt P41235); experiment: ATG_HNF4a_TRANS: Attagene TRANS-FACTORIAL HepG2 Assay for human Hepatocyte Nuclear Factor 4 alpha (HNF4a) (AID 2282982); details: HepG2 HNF4a transactivation reporter, mRNA readout
Procedure, shortened: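 HepG2 cells transiently transfected with HNF4a-Gal4 chimera and GAL4-UAS reporter units, dosed for 24 h. Reporter mRNA measured by RT-PCR, fluorescent primer extension and capillary electrophoresis; gain-of-signal fitted relative to DMSO.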

[16] = ATG_M_06_TRANS: Attagene TRANS-FACTORIAL HepG2 Assay for M06 Transcription Factor (Internal Marker) (AID 2282983); details: HepG2 Attagene TRANS M06 internal marker reporter;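 also: reporter transcript level by RT-PCR then capillary electrophoresis fluorescence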
Procedure, shortened: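 HepG2 cells transiently transfected with multiplexed GAL4-UAS reporter transcription units; after 24 h compound exposure, reporter mRNA measured by RT-PCR, FAM-labelled primer extension, HpaI digestion and capillary electrophoresis. Gain-of-signal fitted versus DMSO baseline; background control readout.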

[17] = target: Nuclear receptor subfamily 1 group I member 3 (Homo sapiens) (UniProt Q14994); experiment: ATG_CAR_TRANS: Attagene TRANS-FACTORIAL HepG2 Assay for human Constitutive Androstane Receptor (CAR) (AID 2282969); details: HepG2 Attagene TRANS-FACTORIAL CAR reporter;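 also: activators raise reporter mRNA above DMSO so AC50 marks induction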
Procedure, shortened: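 HepG2 cells transiently transfected with GAL4-UAS reporter units; TRANS format reads activity of exogenous chimeric NR-Gal4 protein. After 24 h dosing, reporter mRNA quantified by RT-PCR, 6-FAM labelling and capillary electrophoresis; gain of signal fitted against DMSO.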

[18] = ATG_GAL4_TRANS: Attagene TRANS-FACTORIAL HepG2 Assay for GAL4 (Internal Marker) (AID 2282976); details: HepG2 Attagene TRANS GAL4 internal marker reporter
Procedure, shortened: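 HepG2 cells transiently transfected with multiplexed GAL4-UAS reporter constructs were dosed for 24 h. Reporter mRNA was measured by RT-PCR, 6-FAM primer extension, HpaI digestion and capillary electrophoresis, and gain of signal was fitted relative to DMSO.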

[19] = ATG_TGFb_CIS: Attagene CIS-FACTORIAL HepG2 Assay for human Transforming Growth Factor (TGF) (AID 2282967; active = hit-call score of the fitted dose curve at least 0.9, where 1 is the maximum; inactive = score below 0.9); details: HepG2 Attagene CIS TGFb reporter, mRNA transcription; actives raise or lower the signal
Procedure, shortened: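 Multiplexed cis-reporter HepG2 system, 24 h treatment; mRNA induction read by fluorescence after RT-PCR and CE; DMSO negative control, bidirectional curve fitting.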

[20] = target: Estrogen-related receptor gamma (Homo sapiens) (UniProt P62508); experiment: ATG_ERRg_TRANS: Attagene TRANS-FACTORIAL HepG2 Assay for human Estrogen-Related Receptor gamma (ERRg) (AID 2282977); details: HepG2 Attagene TRANS reporter, ERRg transactivation;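 also: hits increase reporter signal over DMSO so potencies reflect activators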
Procedure, shortened: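 HepG2 cells transiently transfected with multiplexed GAL4-UAS reporter units driven by chimeric NR-Gal4 proteins; 24 h exposure. Reporter mRNA quantified by RT-PCR, fluorescent labelling, HpaI digestion and capillary electrophoresis; gain of signal vs DMSO.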

Measured: AC50

Sequence of Oxysterols receptor LXR-alpha (Homo sapiens) (Q13133 whole entry, looked up, the tested form may be a part): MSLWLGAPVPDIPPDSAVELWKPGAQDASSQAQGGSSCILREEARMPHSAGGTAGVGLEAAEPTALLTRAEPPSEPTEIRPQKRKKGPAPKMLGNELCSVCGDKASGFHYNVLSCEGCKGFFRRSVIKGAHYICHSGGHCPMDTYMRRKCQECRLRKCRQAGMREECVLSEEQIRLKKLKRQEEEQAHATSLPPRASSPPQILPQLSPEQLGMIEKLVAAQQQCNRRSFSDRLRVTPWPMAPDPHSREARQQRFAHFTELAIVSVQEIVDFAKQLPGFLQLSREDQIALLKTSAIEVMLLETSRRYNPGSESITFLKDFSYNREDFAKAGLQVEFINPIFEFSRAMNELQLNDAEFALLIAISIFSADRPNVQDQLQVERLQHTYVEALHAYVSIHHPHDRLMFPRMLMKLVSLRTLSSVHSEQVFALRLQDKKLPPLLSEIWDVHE
Sequence of X-box-binding protein 1 (Homo sapiens) (P17861 whole entry, looked up, the tested form may be a part): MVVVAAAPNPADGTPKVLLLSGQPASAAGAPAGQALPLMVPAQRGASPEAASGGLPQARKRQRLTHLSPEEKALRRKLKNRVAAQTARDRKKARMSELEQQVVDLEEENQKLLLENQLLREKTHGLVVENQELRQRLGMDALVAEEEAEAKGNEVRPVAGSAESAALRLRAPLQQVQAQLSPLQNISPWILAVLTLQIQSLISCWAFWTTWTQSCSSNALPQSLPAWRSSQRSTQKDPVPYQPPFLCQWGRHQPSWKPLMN
Sequence of Glucocorticoid receptor (Homo sapiens) (P04150 whole entry, looked up, the tested form may be a part): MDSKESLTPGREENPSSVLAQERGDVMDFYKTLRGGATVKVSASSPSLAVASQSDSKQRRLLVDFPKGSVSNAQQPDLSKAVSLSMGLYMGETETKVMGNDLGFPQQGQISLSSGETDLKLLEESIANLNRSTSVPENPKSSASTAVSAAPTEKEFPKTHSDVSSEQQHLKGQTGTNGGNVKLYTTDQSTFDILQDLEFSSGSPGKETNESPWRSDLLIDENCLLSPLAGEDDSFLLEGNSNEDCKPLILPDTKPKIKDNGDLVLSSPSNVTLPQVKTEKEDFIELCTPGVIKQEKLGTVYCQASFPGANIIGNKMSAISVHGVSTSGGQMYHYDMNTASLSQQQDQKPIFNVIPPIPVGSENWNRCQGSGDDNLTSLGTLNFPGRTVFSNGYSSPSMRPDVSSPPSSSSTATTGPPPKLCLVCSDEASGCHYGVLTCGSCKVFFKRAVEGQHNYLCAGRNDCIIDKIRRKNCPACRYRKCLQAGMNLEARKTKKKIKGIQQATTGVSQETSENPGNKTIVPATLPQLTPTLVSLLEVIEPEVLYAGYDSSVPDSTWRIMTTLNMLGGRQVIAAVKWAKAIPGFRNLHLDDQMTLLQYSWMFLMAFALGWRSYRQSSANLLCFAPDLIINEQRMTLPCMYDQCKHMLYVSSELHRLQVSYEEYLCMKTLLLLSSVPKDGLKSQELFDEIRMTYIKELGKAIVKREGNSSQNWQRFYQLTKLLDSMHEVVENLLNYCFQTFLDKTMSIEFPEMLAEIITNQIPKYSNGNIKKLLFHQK
Sequence of Nuclear receptor subfamily 4 group A member 2 (Homo sapiens) (P43354 whole entry, looked up, the tested form may be a part): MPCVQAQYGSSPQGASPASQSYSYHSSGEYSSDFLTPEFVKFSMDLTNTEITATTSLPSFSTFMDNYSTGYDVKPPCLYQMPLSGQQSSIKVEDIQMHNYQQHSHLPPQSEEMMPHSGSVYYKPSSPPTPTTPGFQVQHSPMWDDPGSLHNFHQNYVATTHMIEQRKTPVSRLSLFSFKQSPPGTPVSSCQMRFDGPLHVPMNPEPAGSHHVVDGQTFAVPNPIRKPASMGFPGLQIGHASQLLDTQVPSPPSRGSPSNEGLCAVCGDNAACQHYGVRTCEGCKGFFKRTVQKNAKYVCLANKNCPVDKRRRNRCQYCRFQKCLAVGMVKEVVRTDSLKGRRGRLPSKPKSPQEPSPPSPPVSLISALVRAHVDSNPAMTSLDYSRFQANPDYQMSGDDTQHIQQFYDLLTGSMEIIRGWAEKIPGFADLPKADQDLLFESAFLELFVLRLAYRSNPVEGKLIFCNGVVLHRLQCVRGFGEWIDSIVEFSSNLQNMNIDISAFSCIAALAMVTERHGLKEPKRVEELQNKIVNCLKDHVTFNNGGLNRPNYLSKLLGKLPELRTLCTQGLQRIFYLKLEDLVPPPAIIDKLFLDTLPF
Sequence of Oxysterols receptor LXR-beta (Homo sapiens) (P55055 whole entry, looked up, the tested form may be a part): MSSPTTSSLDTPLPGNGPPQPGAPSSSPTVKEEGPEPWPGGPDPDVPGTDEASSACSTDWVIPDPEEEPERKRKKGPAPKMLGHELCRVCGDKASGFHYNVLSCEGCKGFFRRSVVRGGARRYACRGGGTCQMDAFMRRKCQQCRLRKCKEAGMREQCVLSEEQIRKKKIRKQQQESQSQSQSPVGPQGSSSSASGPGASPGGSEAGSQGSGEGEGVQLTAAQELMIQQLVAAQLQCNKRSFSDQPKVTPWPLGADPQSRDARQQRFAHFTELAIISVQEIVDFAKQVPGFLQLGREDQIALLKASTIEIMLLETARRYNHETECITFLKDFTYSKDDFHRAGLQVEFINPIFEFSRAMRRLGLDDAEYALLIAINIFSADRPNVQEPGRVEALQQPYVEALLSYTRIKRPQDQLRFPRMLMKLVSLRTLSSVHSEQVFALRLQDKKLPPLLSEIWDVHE
Sequence of Estrogen-related receptor gamma (Homo sapiens) (P62508 whole entry, looked up, the tested form may be a part): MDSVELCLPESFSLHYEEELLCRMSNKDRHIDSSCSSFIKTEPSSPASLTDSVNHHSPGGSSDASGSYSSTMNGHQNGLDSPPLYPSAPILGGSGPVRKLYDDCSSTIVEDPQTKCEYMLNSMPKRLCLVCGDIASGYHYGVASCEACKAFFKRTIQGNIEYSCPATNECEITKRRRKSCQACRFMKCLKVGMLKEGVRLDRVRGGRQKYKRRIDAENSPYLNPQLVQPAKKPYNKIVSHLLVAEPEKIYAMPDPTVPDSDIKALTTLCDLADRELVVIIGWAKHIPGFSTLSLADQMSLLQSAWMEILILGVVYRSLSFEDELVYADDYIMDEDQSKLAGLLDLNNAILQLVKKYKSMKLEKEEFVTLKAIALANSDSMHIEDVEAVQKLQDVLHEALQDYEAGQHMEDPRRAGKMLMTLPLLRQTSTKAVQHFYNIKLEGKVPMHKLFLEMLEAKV
Sequence of Transcriptional activator Myb (Homo sapiens) (P10242 whole entry, looked up): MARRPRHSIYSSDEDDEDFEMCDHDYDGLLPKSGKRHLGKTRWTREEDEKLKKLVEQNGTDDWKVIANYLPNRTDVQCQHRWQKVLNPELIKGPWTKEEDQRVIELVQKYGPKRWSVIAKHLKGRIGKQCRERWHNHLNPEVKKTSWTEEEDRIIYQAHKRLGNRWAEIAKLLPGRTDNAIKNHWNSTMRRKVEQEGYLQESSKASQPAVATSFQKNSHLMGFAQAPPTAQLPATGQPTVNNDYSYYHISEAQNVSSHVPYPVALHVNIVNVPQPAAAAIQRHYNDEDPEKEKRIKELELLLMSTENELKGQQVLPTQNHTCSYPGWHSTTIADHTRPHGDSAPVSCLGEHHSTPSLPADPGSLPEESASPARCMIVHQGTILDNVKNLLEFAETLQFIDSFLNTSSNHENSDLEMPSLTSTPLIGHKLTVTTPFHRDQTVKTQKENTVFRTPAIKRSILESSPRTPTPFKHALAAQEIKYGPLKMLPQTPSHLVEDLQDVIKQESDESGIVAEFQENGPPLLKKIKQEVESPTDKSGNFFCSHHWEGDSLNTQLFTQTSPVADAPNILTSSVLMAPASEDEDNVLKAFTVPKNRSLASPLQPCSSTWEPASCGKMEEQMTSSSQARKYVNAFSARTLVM
Sequence of Hepatocyte nuclear factor 4-alpha (Homo sapiens) (P41235 whole entry, looked up, the tested form may be a part): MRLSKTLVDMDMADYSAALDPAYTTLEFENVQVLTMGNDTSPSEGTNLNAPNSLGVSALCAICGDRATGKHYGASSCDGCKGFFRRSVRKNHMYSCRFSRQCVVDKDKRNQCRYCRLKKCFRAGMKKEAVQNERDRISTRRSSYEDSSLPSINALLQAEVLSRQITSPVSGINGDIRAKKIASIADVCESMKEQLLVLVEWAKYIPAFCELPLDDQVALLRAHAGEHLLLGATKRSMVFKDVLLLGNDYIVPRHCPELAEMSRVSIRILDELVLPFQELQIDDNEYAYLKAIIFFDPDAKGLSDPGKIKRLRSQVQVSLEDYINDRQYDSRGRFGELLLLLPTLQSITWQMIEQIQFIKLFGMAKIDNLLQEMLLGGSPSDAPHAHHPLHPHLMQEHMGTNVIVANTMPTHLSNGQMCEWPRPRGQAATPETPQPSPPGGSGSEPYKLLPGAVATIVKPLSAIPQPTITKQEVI
Sequence of Estrogen receptor (Homo sapiens) (P03372 whole entry, looked up, the tested form may be a part): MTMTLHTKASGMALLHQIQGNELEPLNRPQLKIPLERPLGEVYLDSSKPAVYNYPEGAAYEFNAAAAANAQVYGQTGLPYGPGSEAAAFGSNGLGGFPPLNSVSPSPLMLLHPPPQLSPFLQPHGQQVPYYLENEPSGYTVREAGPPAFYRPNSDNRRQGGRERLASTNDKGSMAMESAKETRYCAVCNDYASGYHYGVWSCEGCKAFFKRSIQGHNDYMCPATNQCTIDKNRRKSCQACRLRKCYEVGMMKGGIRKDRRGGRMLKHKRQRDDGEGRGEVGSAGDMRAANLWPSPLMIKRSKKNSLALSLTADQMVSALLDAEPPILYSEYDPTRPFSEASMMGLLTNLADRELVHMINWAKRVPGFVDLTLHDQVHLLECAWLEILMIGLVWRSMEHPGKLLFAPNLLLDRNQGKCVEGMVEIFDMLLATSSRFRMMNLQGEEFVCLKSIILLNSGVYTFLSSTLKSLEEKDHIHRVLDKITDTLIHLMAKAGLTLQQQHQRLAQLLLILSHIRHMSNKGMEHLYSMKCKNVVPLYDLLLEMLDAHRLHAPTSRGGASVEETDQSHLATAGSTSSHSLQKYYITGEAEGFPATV

O=S(=O)(Cl)C(F)(F)C(F)(F)C(F)(F)C(F)(F)C(F)(F)C(F)(F)C(F)(F)C(F)(F)F
active: [4] 20.7 µM
not listed: [13] | [14] | [15] | [16] | [17] | [18] | [19] | [20]
inactive: all other assays above

F[Si-2](F)(F)(F)(F)F
not listed: [4] | [5] | [7] | [9] | [17] | [18] | [19] | [20]
inactive: all other assays above

CC(C)Nc1ccc(NC(C)C)c2c1C(=O)c1ccccc1C2=O
active: [3] 0.417 µM
inactive: [1] | [2] | [17] | [4] | [6] | [18] | [13] | [16] | [11] | [12]

Cc1ccc(O)c(-n2nc3ccccc3n2)c1
active: [4] 13.4 µM
not listed: [1] | [5] | [7] | [11] | [13] | [15] | [18]
inactive: all other assays above

CCCCCCCC/C=C\CCCCCCCC(=O)N(C)CC(=O)O
not listed: [5] | [9] | [11] | [14] | [15] | [17] | [18] | [19]
inactive: all other assays above

Cc1ccc2c(c1)OCC(=O)CO2
not listed: [5] | [10] | [15] | [16] | [17] | [18] | [19]
inactive: all other assays above

Cc1cc(C)c(O)c(C(C)(C)C)c1
active: [3] 25.9 µM
inactive: [1] | [2] | [17] | [4] | [6] | [9] | [10] | [11] | [12]

Brc1ccccn1
not listed: [5] | [9] | [13] | [17] | [19] | [20]
inactive: all other assays above

OCC(F)(F)C(F)(F)C(F)(F)CO
inactive: [1] | [2] | [3] | [4] | [6] | [18] | [13] | [11] | [12]

O=C1OC(=O)c2ccc3c4c(ccc1c24)C(=O)OC3=O
not listed: [5] | [7] | [11] | [13] | [14] | [17] | [19] | [20]
inactive: all other assays above
